Source: PubChem BioAssay (National Center for Advancing Translational Sciences (NCATS))
Only some compounds are listed: those with a hit (about 1.5% of all), similar ones and a draw of the others.
Tb PFK inh – inhibitors of T. brucei phosphofructokinase. O15648. T. brucei PFK, ADP-Glo luminescence. Potency, µM (series often up to 57.5 µM), without a hit: at the top dose activity, negative = inhibition, usual class: inhibitors. 330,000 compounds, 0.17% hits. AID 485367;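 note: potency is the fitted concentration of half-maximal effect; 0% = uninhibited 1x PFK enzyme wells and -100% = no-enzyme wells; nearly all actives have a fitted effect of over 60% in size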
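Activity is normalized to no-enzyme wells (full inhibition) and 1.25 nM enzyme wells (no inhibition). Reaction: 0.5 mM F6P, 0.1 mM ATP, 45 min RT, ADP-Glo luminescence; concentration-response curves fitted and classed by quality.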
WRN inhibitor – WRN helicase (human) inhibition; Q14191; WRN helicase unwinding, fluorescent forked duplex, kinetic; Potency, µM (titrated, usually from 114 µM), without a hit: at the highest dose activity change, negative = inhibition, hits mostly inhibitors; 360,000 compounds, 0.46% hits; note: potency is the fitted concentration of half-maximal effect; nearly all actives have a fitted effect of over 55% in size
Target sequence (Q14191 whole entry, looked up): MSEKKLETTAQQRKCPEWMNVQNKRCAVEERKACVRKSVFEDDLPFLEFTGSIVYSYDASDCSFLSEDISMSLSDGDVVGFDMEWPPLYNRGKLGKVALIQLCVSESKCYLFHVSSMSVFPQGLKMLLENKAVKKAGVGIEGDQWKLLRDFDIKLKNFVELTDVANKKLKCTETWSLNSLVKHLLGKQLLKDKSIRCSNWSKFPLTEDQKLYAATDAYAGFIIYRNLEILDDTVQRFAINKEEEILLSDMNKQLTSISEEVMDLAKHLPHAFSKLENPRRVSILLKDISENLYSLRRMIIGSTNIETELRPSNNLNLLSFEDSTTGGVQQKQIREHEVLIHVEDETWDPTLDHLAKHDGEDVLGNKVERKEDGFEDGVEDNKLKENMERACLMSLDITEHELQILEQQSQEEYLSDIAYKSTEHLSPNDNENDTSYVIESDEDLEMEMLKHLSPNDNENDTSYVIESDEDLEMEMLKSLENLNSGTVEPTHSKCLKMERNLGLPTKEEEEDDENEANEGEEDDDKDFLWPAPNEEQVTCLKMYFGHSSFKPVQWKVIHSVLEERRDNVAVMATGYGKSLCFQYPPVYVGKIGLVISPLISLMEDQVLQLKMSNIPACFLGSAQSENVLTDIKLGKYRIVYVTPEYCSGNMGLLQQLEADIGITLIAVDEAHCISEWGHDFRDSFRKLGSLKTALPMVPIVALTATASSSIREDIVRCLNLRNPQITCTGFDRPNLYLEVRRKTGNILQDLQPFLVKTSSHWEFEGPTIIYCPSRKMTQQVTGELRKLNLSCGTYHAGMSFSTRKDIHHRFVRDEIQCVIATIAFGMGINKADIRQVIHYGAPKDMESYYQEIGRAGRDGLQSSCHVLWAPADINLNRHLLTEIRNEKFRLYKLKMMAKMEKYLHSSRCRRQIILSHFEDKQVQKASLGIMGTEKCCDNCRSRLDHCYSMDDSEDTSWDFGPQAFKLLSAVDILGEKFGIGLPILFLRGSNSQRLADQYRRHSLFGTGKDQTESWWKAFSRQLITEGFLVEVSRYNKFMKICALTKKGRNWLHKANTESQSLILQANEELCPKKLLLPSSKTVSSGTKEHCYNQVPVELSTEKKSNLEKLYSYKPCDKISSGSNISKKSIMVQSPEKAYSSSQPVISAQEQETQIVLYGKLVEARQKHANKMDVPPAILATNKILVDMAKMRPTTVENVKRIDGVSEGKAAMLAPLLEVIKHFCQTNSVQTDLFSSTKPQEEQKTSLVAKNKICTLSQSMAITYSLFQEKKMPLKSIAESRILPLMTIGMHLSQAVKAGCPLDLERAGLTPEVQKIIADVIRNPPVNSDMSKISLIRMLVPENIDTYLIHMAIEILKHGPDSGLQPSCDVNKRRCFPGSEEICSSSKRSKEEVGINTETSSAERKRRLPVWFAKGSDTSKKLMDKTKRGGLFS
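Primary qHTS, 1536-well format. 20 nM WRN + compound, 15 min RT; start with 100 nM forked fluorophore/quencher duplex, 2 mM ATP (final); kinetic read ex 525/em 598 nm.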
TDP1 block – inhibitors of human tyrosyl-DNA phosphodiesterase TDP1; 350,000 compounds, 0.28% hits; Q9NUW8; Potency, µM (doses to about 130 µM), for inactives: at the highest dose activity change, negative = inhibition, hits mostly inhibitors; recombinant TDP1, AlphaScreen DNA substrate cleavage; note: potency is the fitted concentration of half-maximal effect; nearly all actives have a fitted effect of over 40% in size
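Signal: AlphaScreen proximity between streptavidin donor and anti-FITC acceptor beads on intact substrate. Reaction: Tdp1 1 nM, substrate 15 nM final, 5 min RT after 15 min compound preincubation.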
FEN1 inh – human FEN1 inhibition; Recombinant FEN1 flap cleavage, fluorescence, 15 min; Potency, µM (top dose mostly 114 µM), for the others: at the top dose activity change, negative = inhibition, most hits filed as inhibitors; 390,000 compounds, 0.35% hits; note: potency is the fitted concentration of half-maximal effect; nearly all actives have a fitted effect of over 65% in size
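Quantitative HTS format: each compound was titrated, incubated with 10 nM nuclease for 15 min at room temperature, then challenged with flap substrate at 50 nM final. Signal change over 15 min gave concentration–effect curves.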
PGK inhibitor – T. brucei PGK inhibition; P07378; PGK/GAPDH coupled, Kinase-Glo luminescence, 60 min; AID 602233; 380,000 compounds, 0.043% hits; Potency, µM (highest dose often 57.5 µM), for the others: at the highest dose activity change, negative = inhibition, usual class: inhibitors; note: potency is the fitted concentration of half-maximal effect; nearly all actives have a fitted effect of over 60% in size
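Recombinant glycosomal PGK reaction used 1,3-bisphosphoglycerate generated in-well by GAPDH (100nM final) in 100mM TEA pH 7.6, 5mM MgCl2, 0.01% Tween-20. After 60 minutes at room temperature, ATP was read by Kinase-Glo Plus luminescence end-point.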
PI5P4Ka inh – blocks human PI5P4K alpha kinase activity; AID 652105; 330,000 compounds, 1.2% hits; max response, %; PI5P4Kalpha enzyme, ADP-Glo luminescence, 60 min; active compounds read low; active = max response of -50% or lower; inconclusive = between -30% and -50%; inactive = -30% or higher; note: value at the top dose of about 77 µM
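Luminescence from ADP-Glo served as readout of PI5P4Kalpha activity in a qHTS format. Reaction: enzyme, substrate, compound, ATP at 5 microM final, 60 min at RT.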
* hit, by the source's call; i = inactive; ? = inconclusive; . = no result given; [ ] = dose if it differs, or a comment. Unless noted, calls come from the whole dose curve; as a rule, active = well fitted curve in the direction sought with a large enough effect; inconclusive = small, poorly fitted or top-dose-only effect, or another doubt; inactive = no such curve, though single readings can be large; an effect the other way counts as inactive or inconclusive. Unless noted, % is set by controls: 0 for no effect and ±100 for the full control effect.

SMILES | Tb PFK inh | WRN inhibitor | TDP1 block | FEN1 inh | PGK inhibitor | PI5P4Ka inh
COc1ccc(C(F)(F)F)cc1NC(=O)C(OC(=O)CNC(=O)c1ccccc1)c1ccccc1 (centres undefined) | . | . | -2.1% | . | . | .
C/C(=N/OC(=O)c1ccc(C)cc1)c1cccs1 | ? | 7.8% | 0.5% | -9.2% | 31.6µM* | -25.0
CCn1c(=O)c2cc(C(=O)NCCCN3CCN(C)CC3)sc2c2ccccc21 | . | . | 1.2% | 6.5% | 0.5% | .
O=C(Nc1ccccn1)C(=O)Nc1ccccn1 | -1.8% | -11.7% | 5.1% | 20.8% | -12.3% | -19.7
Cc1ccc(N2CC(C(=O)NCCC3=CCCCC3)CC2=O)cc1 (centres undefined) | -9.3% | 3.4% | . | 7.5% | 0.1% | 4.9
OC[C@@H]1[C@@H](c2ccc(Cl)cc2)C(c2ccccc2)=NN1c1ccccc1 | -3.4% | -8.1% | ? | ? | -2.5% | -0.4
Cc1ccc(NS(=O)(=O)c2ccc3c(c2)N(C)CCO3)cc1C | . | . | 4.6% | . | . | .
O=c1cc(O)c2sc(Nc3ccc(F)c(Cl)c3)nc2[nH]1 | 9.7% | ? | 5.0% | -3.2% | -3.2% | -68.5*
Cc1[nH]n(-c2ccccc2)c(=S)c1C=Nc1cccc([N+](=O)[O-])c1 | -27.7% | -19.3%[57.1 µM] | 5.7% | -10.2% | -9.0% | -105.1*
C(=C\c1c[nH]c2ccccc12)/c1nccc2ccccc12 | . | . | . | -22.3% | . | .
COc1cc(/C=N/NC(=O)C2=NNC(=O)C2C)ccc1O (centres undefined) | 1.2% | -11.0% | . | 18.5% | -9.3% | 1.5
O=C1NN(c2ccccc2)C(=O)/C1=C/c1ccc(-c2ccc(C(=O)O)cc2)o1 | 0.9% | 50.1µM* | . | 50.1µM* | -17.7% | ?
O=c1c2ccccc2ncn1-c1ccc(Cl)cc1 | 6.5% | -16.1% | 0.0% | -0.1% | -2.5% | 5.4
CC(/C=C1\SC(=S)N(c2ccc(C(=O)O)cc2)C1=O)=C\c1ccccc1 | 2.2% | ? | -6.5% | -1.2% | -27.9% | -56.5*
O=Cc1c(-c2ccc(Cl)cc2)oc2ccc(O)cc12 | . | ? | . | -17.6% | -7.8% | -67.0*
C(=C\n1nnc2ccccc21)/c1ccc[nH]1 | -28.5% | ? | . | ? | -9.1% | -76.8*
COc1cc(/C=C/C(=O)O)cc(S(=O)(=O)Nc2ccc3c(c2)OCO3)c1OC | -0.6% | -4.9%[57.1 µM] | 1.8% | 5.7% | -3.7% | -53.3*
O=S(=O)(c1ccc2nc(Cl)c(Cl)nc2c1)N1CCN(S(=O)(=O)c2c(F)cccc2F)CC1 | . | . | -13.0% | . | . | .
Cc1ccc(/C=C/C(=O)Nc2ccc(S(N)(=O)=O)cc2)o1 | -21.4% | -3.2% | 1.2% | -16.9% | -4.9% | -54.4*
COc1ccc(N(CC(C)C)S(=O)(=O)c2nnc(NC(=O)c3cccs3)s2)cc1 | . | . | -10.4% | -2.5% | -7.8% | .
Cc1coc2c1C(=O)C(=O)c1c-2ccc2c(C)cccc12 | 0.8% | -36.0% | 5.9% | ? | -13.0% | -56.1*
CC1=Nc2ccc(C)cc2/C1=C/c1c(N)n2c(S(=O)(=O)C(C)C)nsc2nc1=O | 2.2% | ? | -1.2% | ? | -3.2% | -85.3*
COCCOC(=O)c1c(C)n(S(=O)(=O)c2ccc(C)cc2)c2ccc(NS(=O)(=O)c3ccc(C)cc3)cc12 | . | . | . | 1.7% | -5.6% | .
NS(=O)(=O)c1ccc(CCNC(=O)CCS(=O)(=O)c2ccc(Br)cc2)cc1 | 15.1µM* | ? | . | 11.0% | . | -14.4
Nc1nc2ccc([N+](=O)[O-])c(N)c2s1 | -11.3% | -21.2% | 7.9% | -12.0% | -5.4% | -57.8*
SMILES | Tb PFK inh | WRN inhibitor | TDP1 block | FEN1 inh | PGK inhibitor | PI5P4Ka inh
COC1=C/C(=C/c2c(N)n3nc(CC(=O)N4CCCC4)sc3nc2=O)C=CC1=O | 1.6% | -3.7% | -6.6% | -18.7% | -7.7% | -55.5*
Cc1ccc(-c2nnc(SCCC(=O)Nc3ccccc3)n2C)cc1 | . | . | . | -3.5% | . | .
N#CC1=C(N)Oc2n[nH]c(-c3ccccc3)c2C1c1cccnc1 (centres undefined) | -2.4% | -8.7% | 7.1% | -1.0% | i | ?
C=C1CC[C@H](O)C/C1=C/C=C1\CCC[C@]2(C)C([C@H](C)CC[C@@H](O)C(C)(C)O)CC[C@@H]12 (some centres undefined) | . | . | 2.4% | . | . | .
S=c1[nH]nc(SCc2ccccc2)c2[nH]cnc12 | . | -25.2% | . | -9.9% | -2.2% | ?
Cc1ccc(/C=C/C(=O)NC2CCCCCCC2)o1 | -23.4% | -35.2% | 8.3% | -5.5% | -1.6% | -55.2*
O=C(NC(=S)Nc1cccc(S(=O)(=O)NC2=NCCC2)c1)c1cc(-c2ccco2)nc2ccccc12 | -1.7% | ? | 0.0% | -10.0% | 5.5% | -50.3*
CC[n+]1c(/C=C2\Sc3ccccc3N2C)ccc2cccc(C)c21 | 2.3% | 50.1µM* | 4.7% | 12.6µM* | -4.6% | 0.0
N#CC1=C(N)Oc2n[nH]c(-c3cccnc3)c2C1c1ccc([N+](=O)[O-])o1 (centres undefined) | 0.3% | ? | -7.7% | -20.6% | -14.6% | -58.9*
CC(C)=NOC[C@@H](C)[C@H](OCc1ccccc1)C(C)C | . | . | 6.9%[21 µM] | . | . | .
O=C(O)c1ccc(-c2ccc3cc(C45CC6CC(CC(C6)C4)C5)c(O)cc3c2)cc1 | . | . | 4.3% | . | . | .
Oc1cc(NCc2ccc(F)cc2)cc2cccnc12 | 4.3% | . | 3.5% | -7.3% | -4.5% | .
Cc1cc(/C=C2\C=Cc3ccccc32)cc(C)c1N | . | . | . | -25.1% | . | .
CC[n+]1c(/C=C(\C)OC)sc2ccccc21 | -2.4% | 0.0% | 11.9% | 5.5% | 9.5% | 1.1
Cc1ccc2c(c1)c1ccc3c(c1n2C)C(=O)C=CC3=O | -4.4% | -16.2% | 10.3% | -19.2% | 6.2% | -74.5*
CCc1ccc(Nc2n[n+](-c3ccccc3)c(-c3c(Cl)cccc3Cl)s2)cc1 | 0.2% | -6.9% | . | -17.8% | -4.7% | -79.8*
CC(C)CO/N=C1/C[C@@H](O)[C@@H](O)[C@@H]2[C@H]3C(=O)N(c4ccc(F)cc4F)C(=O)[C@@H]3CC[C@H]12 | . | . | 7.9%[21 µM] | . | . | .
S=c1[nH]nc2ccc3ccccc3n12 | . | 3.7% | . | . | . | -60.8*
Cc1ccccc1C(=O)Nc1ccccc1C(=O)OCc1cc(=O)n2nc(C3CC3)sc2n1 | . | . | -1.2% | 13.4% | i | .
CN(C)CC1CC/C(=C\c2ccc(O)cc2)C1=O (centres undefined) | . | 11.2µM* | . | 56.2µM* | i | -20.6
O=C(NCCCN1CCN(c2ccccc2F)CC1)c1cc2c(Cl)nc3ccccc3c2s1 | . | . | 2.3% | 7.4% | 8.4% | .
S=c1[nH]nc(-c2ccccc2Cl)n1/N=C/C=C/c1ccco1 | -10.0% | ? | 6.8% | -17.1% | -2.6% | -60.4*
S=c1[nH]nc(-c2cc(-c3ccco3)[nH]n2)n1-c1ccccc1Cl | -0.1% | 50.1µM* | 3.55µM* | ? | -10.5% | -56.6*
COc1ccc(-n2cccc2/C=C2\C(=N)N3N=C(c4ccco4)SC3=NC2=O)cc1 | -11.2% | ? | . | ? | ? | -53.2*
Cc1ccc(C(=O)NCCc2ccc(S(N)(=O)=O)cc2)cc1-n1cnc2cccnc21 | . | . | 0.0% | 20.0% | i | .
